Screens as filed in PubChem.
Only some compounds are listed: those with a hit (about 2.4% of all), similar ones and a draw of the others.
D2 PAM-1: potentiates the human D2 dopamine receptor allosterically; P14416; DiscoveRx D2 beta-arrestin cells, luminescence, 90 min; 100% = 57 uM dopamine signal; potentiation, % (concentration not given with the values); 360,000 compounds, 0.23% hits; in the data active means potentiation above about 50%; inconclusive means mostly about 30% to 49%
Target sequence (P14416 whole entry, looked up): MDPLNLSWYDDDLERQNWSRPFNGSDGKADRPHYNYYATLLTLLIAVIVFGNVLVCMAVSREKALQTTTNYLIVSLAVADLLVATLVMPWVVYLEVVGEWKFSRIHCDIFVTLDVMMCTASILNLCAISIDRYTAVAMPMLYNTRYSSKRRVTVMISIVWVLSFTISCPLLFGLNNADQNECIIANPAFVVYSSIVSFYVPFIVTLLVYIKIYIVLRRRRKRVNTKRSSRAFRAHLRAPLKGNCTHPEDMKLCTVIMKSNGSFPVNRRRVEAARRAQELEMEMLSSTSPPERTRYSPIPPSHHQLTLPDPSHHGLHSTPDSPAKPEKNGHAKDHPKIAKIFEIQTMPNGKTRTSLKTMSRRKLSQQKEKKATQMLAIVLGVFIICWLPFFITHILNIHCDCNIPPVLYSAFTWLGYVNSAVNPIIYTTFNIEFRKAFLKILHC
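PathHunter beta-arrestin assay in DiscoveRx D2 cells. Compounds were added with an EC20 of dopamine (50 nM final) for 90 min at 37 deg C. Luminescence was read 1 h after detection reagent, with 57 uM dopamine as the EC100 control.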
D2 PAM-2: D2 dopamine receptor (human) potentiation | potentiation, % at 10 µM | P14416 | HEK293 T-REx D2, calcium flux, EC20 dopamine potentiation | 340,000 compounds, 0.34% hits;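 active means potentiation over 3 SD above the plate norm, cut at about 30% in these data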; further: 0% is about no effect
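Calcium flux readout, no-wash dye, 1 read/s. Inducible HEK293 Trex D2 line, overnight 30 C. Compound alone 180 s (agonist flags), then EC20 dopamine, another 180 s to score potentiation.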
D2 ag-1: agonists of human D2 dopamine receptor; P14416; HEK293 T-REx D2 cells, calcium flux agonist mode; activation, % at 2 µM; 340,000 compounds, 0.53% hits;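 active means activation over 3 SD above normal in the single-dose calcium agonist read, cut at about 30% in these data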; further: 0% is about no effect
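Calcium-flux readout, 1 cycle/sec over 180 s following compound pin transfer, in inducible HEK293 Trex D2 cells (force-coupled); dopamine controls included. Positive calcium responses during this window marked compounds as potential agonists.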
D2 ag-2: human D2 receptor agonism in beta-arrestin assay; AID 624465; activation, % (concentration not given with the values); DiscoveRx PathHunter D2 beta-arrestin, luminescence, 90 min; 100% = 57 uM dopamine signal; 360,000 compounds, 0.084% hits; P14416; in the data active means activation above about 40%; inconclusive means between about 15% and that limit
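DiscoveRx PathHunter D2 beta-arrestin cells (2,100/well) attached overnight, then compound-stimulated 90 min at 37 C in HBSS/10 mM HEPES/0.1% Tween-20 buffer; beta-galactosidase complementation read by luminescence after 1 h at ambient temperature. Dopamine 57 uM final (EC100) as control.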
D2 antag: antagonists of human D2 dopamine receptor; inhibition, % at 10 µM; P14416; HEK293 TREx D2 cells, calcium flux, dopamine EC80; 340,000 compounds, 2% hits; in the data active means inhibition above about 30%; inactive means below that, where a call was filed; further: 0% is about no effect
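Overnight-induced (tetracycline, 30 C) HEK293 T-REx cells carrying force-coupled D2 receive a no-wash calcium dye, then compound, then EC80 dopamine at 180 s; signals are read kinetically throughout.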
* = called active by the depositor; ? = inconclusive; / = no result given; ! = not confirmed by another sample.

SMILES	D2 PAM-1	D2 PAM-2	D2 ag-1	D2 ag-2	D2 antag
CCOC(=O)c1c(C)n(-c2ccc(C)cc2)c2ccc(O)c(CN(C)C)c12	-8	-10	0	4	40*
CC(=O)NC(CC(=O)OCC(=O)N1c2ccccc2NC(=O)C1(C)C)c1ccccc1 (stereo not given)	-33	-16	0	-1	52*
COc1ccc(CN2CCC(n3nccc3NC(=O)c3ccc4c(c3)OCO4)CC2)cc1C	-32	-12	1	2	45*
C=CCc1cccc(/C=N/NC(=O)CCCNc2ccc(C)cc2)c1O	-27	-15	-1	-4	-18
CCOC(=O)c1c(C)n(-c2ccc(C)cc2)c2ccc(OCC(O)CNCC3CCCO3)cc12 (stereo not given)	-19	-8	0	-11	-4
COc1ccc(Cl)cc1S(=O)(=O)N1CCN(Cc2ccc3c(c2)OCO3)CC1	-6	-7	0	-1	-1
CCN(CC)S(=O)(=O)c1cc(NC(=O)C2CCN(c3ncnc4sc(C)c(C)c34)CC2)ccc1Cl	-25	-16	-1	-1	36*
CC1=CS(=O)(=O)CC1Sc1nc2ccccc2[nH]1 (stereo not given)	4	-7	0	-1	38*
CCN(c1ccccc1C)S(=O)(=O)c1cc2c3c(c1)CCN3C(=O)CC2	9	-3	/	1	/
N#Cc1ccccc1COC(=O)CCN=C1NS(=O)(=O)c2ccccc21	-5	/	/	-4	/
Cc1nn(Cc2ccccc2)c(C)c1NC(=O)c1ccc([N+](=O)[O-])cc1[N+](=O)[O-]	88*	-11	0	?	-12
c1csc(C(c2nnnn2C2CCCC2)N2CCCC3(CCCCC3)C2)c1 (stereo not given)	-2	7	0	0	31*
COc1ccc(OC)c(C(C)NC(=O)Cn2c(=O)cc(C)c3c(C)nn(-c4ccc(C)cc4)c32)c1 (stereo not given)	/	-7	0	/	/
CCC(=O)N1CCN(c2nc3c(C)cccc3s2)CC1	/	-6	/	/	/
Cc1ccc(C(=O)NC(=S)Nc2ccc3[nH]c(=O)[nH]c3c2)cc1	-12	3	-1	1	46*
COc1ccc(Cl)cc1NC(=O)NCC1CCN(C(=O)OC(C)(C)C)CC1	-16	-33	-1	-8	95*
Cc1nc2nc(SCC(=O)c3cccc([N+](=O)[O-])c3)[nH]c2cc1Br	-24	-22	0	3	38*
CCCN1C(=O)/C(=C/c2ccc(C)s2)NC1=S	-2	-10	0	-2	31*
O=C(N/N=C/C=C/c1cccc([N+](=O)[O-])c1)c1ccncc1	-2	-9	-1	1	3
O=C(NCc1nnc(SCC(=O)N2CCCC2)o1)c1c(F)cccc1Cl	7	0	-1	-2	-18
S=C(NCCc1ccccc1)NC1CC2CCC(C1)N2Cc1ccccc1 (stereo not given)	-23	-28	0	-10	63*
Cc1ccccc1C(=O)OCCN(C)Cc1ccccc1	-16	-21	-2	-5	32*
COc1ccc(NS(=O)(=O)c2cc(Br)cc3c2N(C(=O)C2CC2)CC3)cc1OC	/	-6	0	/	/
N#CC12C(=O)NC(=O)C1(C#N)C21CCCC1 (stereo not given)	2	/	/	1	/
Cc1ccc(OCCN2CCC2(C)C(=O)NCc2ccc(C(F)(F)F)cc2)cc1 (stereo not given)	-9	/	/	-3	/
SMILES	D2 PAM-1	D2 PAM-2	D2 ag-1	D2 ag-2	D2 antag
Cc1cc(C)cc(OCCCOc2cccc3cccnc23)c1	-11	-6	0	-3	33*
O=C(O)C1CC=CCC1C(=O)NCCCCc1ccccc1 (stereo not given)	-1	0	0	1	34*
CCOCCCN(C)C1CCN(C(=O)c2oc3ccccc3c2NC(=O)COc2ccc(F)cc2)CC1	-37	-26	1	-8	50*
COc1ccccc1C(=O)Nc1ccc(N2CCN(Cc3ccccc3)CC2)cc1	-19	5	4	0	-8
Cc1oc(-c2cccc(Cl)c2)nc1Cn1c(SCc2ccccc2F)nc2ccncc21	/	12	0	/	/
Cc1ccc(C)c(NC(=O)c2cc(C)nc3ccccc23)c1	13	1	-2	0	-2
COc1ccc(-n2c(CN3CCN(c4ccccn4)CC3)nc3ccc([N+](=O)[O-])cc3c2=O)c(OC)c1	-8	-6	36*	0	6
CCOC(=O)CC1C(=O)NCCN1c1nc2c(C)cccn2c(=O)c1/C=C1\SC(=S)N(CC(C)C)C1=O (stereo not given)	/	-2	33*	/	19
O=C1CN(C(=O)c2ccccc2C(F)(F)F)C(c2ccccc2)c2cc(F)ccc2N1 (stereo not given)	/	0	0	/	/
COc1ccc(C(=O)NCCSCc2ccc(C)cc2)cc1	-3	1	0	-5	4
Cc1c(CNCCCc2ccccc2)c(C(=O)O)c(C)n1Cc1ccc(Cl)cc1	/	2	0	/	/
Cc1cc(C)n2nc(SCc3ncc(-c4ccccc4)o3)nc2n1	-13	11	0	-6	-7
COc1cc(C(=O)OC(C)CN2CCOCC2)cc(OC)c1OC (stereo not given)	-13	1	-1	-1	40*!
CS(=O)(=O)c1ccc(Cl)c(S(=O)(=O)NCc2ccccc2)c1	-11	-4	1	1	35*
Cc1ccc(CN2CCC(C(=O)NCCC(C)C)CC2)o1	-30	-4	0	-2	30*
Cc1oc2ccc(O)cc2c1C(=O)c1ccc(Cl)cc1	-12	-3	0	2	8
COc1ccc(-n2c(-c3ccc(C)cc3)cc3c2CC(C)(C)CC3=O)cc1Cl	/	0	1	/	/
CCc1ccc(S(=O)(=O)c2nnn3c2nc(Nc2ccc(NC(C)=O)cc2)c2sccc23)cc1	/	2	0	/	/
O=C(Nc1ccccc1)c1ccc(CN2CCc3ccccc3C2)cc1	-12	/	-1	1	54*
CCCCn1c(=NC(=O)C(C)(C)Oc2ccc(Cl)cc2)c(C(=O)OCC)cc2c(=O)n3ccccc3nc21	/	-5	1	/	/
O=C(NC1CC2CCC(C1)N2Cc1ccccc1)c1ccccc1Br (stereo not given)	-82	-22	0	1	67*
COCCCNC(=S)NC1CC2CCC(C1)N2Cc1ccccc1 (stereo not given)	-16	-12	0	-4	28
COc1ccc(CCNS(=O)(=O)c2cc3c4c(c2)C(C)C(=O)N4CCC3)cc1OC (stereo not given)	-4	-6	0	-3	-11
CC(C)Cn1c(N)c(C(=O)COC(=O)c2c(F)cccc2F)c(=O)n(C)c1=O	4	-3	4	-6	45*
COc1ccc(CN2CCN(Cc3ccc(C)cc3)C(CCO)C2)cc1OC (stereo not given)	-22	12	0	-1	14
O=C(Nc1cccc(-c2nc3ncccc3o2)c1)c1ccc(-c2cccc(Cl)c2Cl)o1	/	5	-2	/	/
CC1(NC(=O)c2cccc(S(=O)(=O)N3CCCc4ccccc43)c2)CCS(=O)(=O)C1 (stereo not given)	10	-1	0	-1	-40
COc1ccc(-n2nc([N+](=O)[O-])c(=NCCCN3CCCC3=O)n2O)cc1	23	-4	-1	10	7
O=C(COC(=O)/C=C/c1cccc(F)c1)NC1CC1	-19	/	/	-2	/
